Inconclusive results are not listed. Entries that show only a call come without a potency. More than one record can exist for a structure, and the calls need not agree. Calls of active or inactive are those of the source. Calls come from the whole dose curve.
Biological target: 5-hydroxytryptamine receptor 2A (Homo sapiens) (UniProt P28223)
Assay: 5-hydroxytryptamine receptor 2A (HTR2A) small molecule agonists, cell-based qHTS assay (AID 1963587); note: nearly all actives have a fitted effect of over 30% in size
Details: HTR2A-CHO cells, calcium flux fluorescence, agonist mode; series mostly up to 76.8 µM
Procedure, shortened: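 Kinetic calcium-flux fluorescence (2 min, 1 sec intervals) after compound addition in agonist mode. HTR2A-CHO cells were cultured 18 h, then dye-loaded 1 h at 37 C.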
Potency is the fitted concentration of half-maximal effect.

5-hydroxytryptamine receptor 2A (Homo sapiens), sequence (P28223 whole entry, looked up): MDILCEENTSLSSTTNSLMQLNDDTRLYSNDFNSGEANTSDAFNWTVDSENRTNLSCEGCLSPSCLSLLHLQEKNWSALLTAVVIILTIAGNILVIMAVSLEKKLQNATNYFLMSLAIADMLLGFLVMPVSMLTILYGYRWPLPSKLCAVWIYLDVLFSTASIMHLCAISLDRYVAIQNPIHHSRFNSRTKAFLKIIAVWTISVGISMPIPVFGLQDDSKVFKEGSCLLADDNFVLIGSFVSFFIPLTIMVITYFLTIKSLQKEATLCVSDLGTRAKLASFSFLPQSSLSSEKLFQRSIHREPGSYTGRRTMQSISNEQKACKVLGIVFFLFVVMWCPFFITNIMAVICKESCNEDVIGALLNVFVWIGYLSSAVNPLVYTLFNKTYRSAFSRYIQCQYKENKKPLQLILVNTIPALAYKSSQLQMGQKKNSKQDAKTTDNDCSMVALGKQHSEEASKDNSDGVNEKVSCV

SMILES | Potency
Nc1nc(N)c(N)c(N)n1 | 43.9 µM (active)
CCOP(=S)(NC(C)C)Oc1ccccc1C(=O)OC(C)C (configuration not stated) | inactive
COC(=O)C(C)N(C(=O)c1ccco1)c1c(C)cccc1C (configuration not stated) | inactive
CCCCCCCc1ccc(O)cc1 | inactive
CCOP(=O)(OCC)Oc1nc(Cl)c(Cl)cc1Cl | inactive
O=c1ssc(Cl)c1Cl | inactive
CNC(=O)N(C)c1nc2ccccc2s1 | inactive
CC(C)(O)c1cnn2c(-c3ccc(F)c(-c4c(F)cccc4C#N)c3)cnc2n1 | 54.9 µM (active)
CCOc1cc(C(C)(C)C)ccc1C1COC(c2c(F)cccc2F)=N1 (configuration not stated) | inactive
NC1CCC(CC2CCC(N)CC2)CC1 (configuration not stated) | 19.2 µM (active)
O=[N+]([O-])c1ccc(Oc2ccc(C(F)(F)F)cc2[N+](=O)[O-])cc1 | inactive
CCCN(CC1CC1)c1c([N+](=O)[O-])cc(C(F)(F)F)cc1[N+](=O)[O-] | inactive
OCC(c1ccc(Cl)cc1)c1ccc(Cl)cc1 | inactive
COC(C)(C)CCC[C@H](C)C/C=C/C(C)=C/C(=O)OC(C)C | inactive
CCCSP(=S)(OCC)Oc1ccc(Cl)cc1Cl (configuration not stated) | inactive
O=C(N[C@H](c1ccccc1)[C@@H]1CN2CCC1CC2)c1c(Cl)ccc(C(F)(F)F)c1Cl | inactive

SMILES | Potency
O=[N+]([O-])c1cc(C(F)(F)F)cc([N+](=O)[O-])c1Cl | inactive
c1cc(OCC2CO2)ccc1Cc1ccc(OCC2CO2)cc1 (configuration not stated) | inactive
NNC(N)=O | inactive
CN1CCc2cc3c(cc2C1O)OCO3 (configuration not stated) | inactive
Fc1ccc(Oc2ccnc3cc(Cl)cc(Cl)c23)cc1 | inactive
O=C1C(I)=CC(=C(c2cc(I)c(O)c(I)c2)c2ccccc2C(=O)O)C=C1I | inactive
Oc1ccc([C@H]2CNCc3c2ccc(O)c3O)cc1O | 9.52 µM (active)
CCC1(CC)C(=O)N=C(O)NC1=O | inactive
CCCCN(CCCC)C(=S)S | inactive
NS(=O)(=O)C(F)(F)C(F)(F)C(F)(F)C(F)(F)C(F)(F)C(F)(F)C(F)(F)C(F)(F)F | inactive
CSC(=O)c1c(C(F)F)nc(C(F)(F)F)c(C(=O)SC)c1CC(C)C | inactive
CCOP(=S)(Oc1ccc([N+](=O)[O-])cc1)c1ccccc1 (configuration not stated) | inactive
OC(c1ccc(Cl)cc1)(c1ccc(Cl)cc1)C(Cl)(Cl)Cl | inactive
CC(C)(c1ccccc1)c1ccc(O)cc1 | 54.5 µM (active) and inactive
Brc1ccc(Oc2ccc(Br)cc2Br)c(Br)c1 | inactive
CCOC(=O)CCN(SN(C)C(=O)Oc1cccc2c1OC(C)(C)C2)C(C)C | inactive

— PubChem BioAssay (Tox21)
